Bioassay records from PubChem BioAssay.
This is a sample that favours compounds with a hit; in the whole collection about 9% have one here.
Lamin A splicing: changes lamin A minigene splicing in HeLa cells; Potency, µM (highest dose often 46.1 µM), inactives show at the highest dose ratio change, negative = inhibition, actives largely listed as inhibitors; HeLa LMNA splicing GFP/RFP minigene ratio, 48 h; 0.01% of 200,000 active; AID 1487; active = well fitted inhibition curve with a large enough effect in the signal ratio, with a control signal flat, not every such curve was filed as active; inconclusive = small, poorly fitted or top-dose-only effect, or effect the other way, or a change in a side signal; the % refers to the signal ratio; also: % is scaled to controls: 0 for no effect and ±100 for the full control effect
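S3 HeLa stable clones carrying a lamin A-EGFP splicing minigene plus DsRed2 were seeded at 600 cells/well in Opti-MEM with 2% FBS, pin-dosed and incubated 48 h at 37°C. Acumen cytometry (488 nm) gave the GFP/RFP total-intensity ratio.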
HTT ATP protect: cytoprotection in Huntington HTT-Q103 PC12 cell model; PC12 HTT-Q103 induced, cytoprotection, ATP luminescence, 40 h; Potency, µM (series often up to 56.4 µM), for inactives: cytoprotection (ATP increase), actives largely listed as activators; 0.14% of 230,000 active; also: % of control where 0% means no effect; nearly all actives have a fitted effect of over 45% in size
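Readout: ATPlite luminescence (ATP level). Model: stable PC12, inducible Htt exon1 Q103-GFP. Inducer: tebufenozide, 100 nM final. Compounds: dose series. No G418 in medium.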
Luc counter: blocks Kinase-Glo luciferase, a counter-screen artifact; Q27757; Kinase-Glo luciferase, ATP luminescence, 8 min; Potency, µM (highest dose often 38.3 µM), without a hit: top-dose activity change, negative = inhibition, hits mostly inhibitors; 0.28% of 200,000 active; AID 1379; also: % is scaled to controls: 0 for no effect and ±100 for the full control effect; nearly all actives have a fitted effect of over 60% in size
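Inhibition of Kinase-Glo luciferase light generation was assessed at 10 uM ATP in pH 7.2 imidazole buffer, with luminescence measured after eight minutes at ambient temperature.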
HttQ103 aggreg: mutant huntingtin aggregation inhibition; PC12 HttQ103-GFP aggregates, Acumen cytometry, 40 h; Potency, µM (doses to about 46.1 µM), for the others: at the top dose activity change, negative = inhibition, most hits filed as inhibitors; AID 1688; 1.1% of 220,000 active; also: % is scaled to controls: 0 for no effect and ±100 for the full control effect; nearly all actives have a fitted effect of over 60% in size
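Multiplexed with ATP-based cell death, this channel scores GFP aggregates in PC12 cells expressing inducible HTTex1-Q103-GFP. Induction used 100 nM tebufenozide; compounds were tested in concentration series.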
HPGD inh: HPGD (human) dehydrogenase inhibition; 4.3% of 150,000 active; Potency, µM, for inactives: at the top dose activity change, negative = inhibition, hits mostly inhibitors; purified HPGD, NADH fluorescence kinetic, PGE2 substrate; AID 894; P15428; active = well fitted inhibition curve with a large enough effect, not every such curve was filed as active; inconclusive = small, poorly fitted or top-dose-only effect, or another doubt; inactive = no such curve, though single readings can be large or run the other way; also: % is scaled to controls: 0 for no effect and ±100 for the full control effect
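NADH formation kinetics: reaction with 30 uM PGE2 and 1 mM NAD+ (final), 20 nM enzyme, Tris-HCl pH 8 with Tween 20, after 15 min compound preincubation at room temperature. Fluorescence change, last versus first of five reads.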
ALDH1A1 block: blocks purified human ALDH1A1 activity. Potency, µM (highest dose often 75.3 µM), inactives show at the highest dose activity, negative = inhibition, hits mostly inhibitors. Purified ALDH1A1, NADH fluorescence, propionaldehyde substrate. 7.3% of 220,000 active. AID 1030; active = well fitted inhibition curve with a large enough effect, not every such curve was filed as active; inconclusive = small, poorly fitted or top-dose-only effect, or another doubt; inactive = no such curve, though single readings can be large or run the other way;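 also: plate controls were no enzyme wells and a reference inhibitor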
Target sequence (P00352 whole entry, looked up): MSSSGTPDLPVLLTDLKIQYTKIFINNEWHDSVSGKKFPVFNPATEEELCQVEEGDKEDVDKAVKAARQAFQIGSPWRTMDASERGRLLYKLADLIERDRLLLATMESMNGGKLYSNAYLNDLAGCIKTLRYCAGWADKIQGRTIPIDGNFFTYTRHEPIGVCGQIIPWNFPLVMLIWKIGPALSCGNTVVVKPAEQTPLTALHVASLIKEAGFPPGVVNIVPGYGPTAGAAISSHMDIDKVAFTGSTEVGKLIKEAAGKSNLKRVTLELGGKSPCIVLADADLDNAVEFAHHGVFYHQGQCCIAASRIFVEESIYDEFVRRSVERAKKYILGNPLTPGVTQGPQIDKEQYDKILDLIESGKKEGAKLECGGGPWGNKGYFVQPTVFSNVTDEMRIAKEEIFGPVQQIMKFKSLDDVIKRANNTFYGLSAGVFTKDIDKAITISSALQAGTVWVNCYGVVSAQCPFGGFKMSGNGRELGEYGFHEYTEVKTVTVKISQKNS
An asterisk follows results filed as active; ? = inconclusive; / = no result given; [ ] = another dose, or the depositor's remark. Unless noted, calls follow the shape of the dose curve; as a rule, active = well fitted curve in the direction sought with a large enough effect; inconclusive = small, poorly fitted or top-dose-only effect, or another doubt; inactive = no such curve, though single readings can be large; an effect the other way counts as inactive or inconclusive. Potency is read from the fitted curve at half-maximal effect.

SMILES	Lamin A splicing	HTT ATP protect	Luc counter	HttQ103 aggreg	HPGD inh	ALDH1A1 block
Cc1ccc(C)c(NC(=O)C(c2ccccc2)N2CCOCC2)c1 (configuration not stated)	/	11%	8%	-4%	/	16µM*
COC(=O)[C@H](CCSC)NC(=O)NCCc1ccc(F)cc1	9%	16%	-4%	15%	-10%	5%
CC(=O)Nc1c(C)nn(-c2ccc([N+](=O)[O-])cc2)c1C	4%[46 µM]	-9%[10 µM]	0%	8%[9.22 µM]	/	?
Cc1ccc(NC(=O)c2cc(N3C(=O)C=CC3=O)ccc2N2CCOCC2)cc1Cl	?	/	-2%	?	1.3µM*	0.25µM*
CCOC(=O)CNC(=O)/C=C/c1ccc2c(c1)OCO2	-9%[46 µM]	-7%[10 µM]	-6%	-4%	/	?
Cc1ccc(S(=O)(=O)NCCN=C(CN2CCOCC2)NS(=O)(=O)c2ccc(C)cc2)cc1	-6%	-3%[10 µM]	1%	18%	2%	1.6µM*
O=C1CC(N2CCN(Cc3ccc4c(c3)OCO4)CC2)C(=O)N1c1ccccc1 (configuration not stated)	20%	9%[1.9 µM]	-6%	11%	-10%	16µM*
CNC(=S)/N=C/NOCc1ccc(Cl)cc1Cl	-10%[46 µM]	-33%[10 µM]	-2%	7.9µM*	/	0%
Cc1cccc(C)c1NC(=O)COC(=O)Cc1ccsc1	-1%	33%[10 µM]	3%	20µM*	0%	11%
O=c1c(Cl)c(Cl)cnn1-c1ccccc1	-27%	-96%[10 µM]	0%	?	-12%	13µM*
CCOC(=O)N1CCN(C(=S)NC(=O)c2cc(Br)ccc2Cl)CC1	-11%[9.22 µM]	-15%	-5%	-8%	/	5%
Cc1ccc(C(=O)Nc2ccccc2N2CCCCC2)cc1[N+](=O)[O-]	/	/	1%	-15%	/	-5%
Cc1ccc(NC(=O)CCC(=O)NNC(=O)C(C)(C)C)c(C)c1	/	-11%	2%	20%	/	-5%
CCN(CC)C(=O)c1sc(NC(=O)c2c(OC)cccc2OC)c(C#N)c1C	?	-11%[10 µM]	-3%	2%	/	?
CCNC(=S)N(CCc1ccccc1C)Cc1cc2cc(OC)c(OC)cc2[nH]c1=O	-1%	-13%[10 µM]	-1%	10%	-17%	?
O=C1c2cccc3cccc(c23)C(=O)N1c1nccs1	3%	-14%	-1%	-20%	-19%	-1%
COc1ccc(CCNC(=O)c2cc(-c3cc(C)ccc3O)n[nH]2)cc1OC	-13%	-4%	2%	-10%[9.22 µM]	4µM*	2%
N#CC1=C2SCN(c3ccc(F)cc3)CN2C(=O)CC1c1cccc(F)c1 (configuration not stated)	-5%	-28%	-2%	7%	5.6µM*	1.9µM*
NC(=S)NNc1c(F)c(F)c(F)c(F)c1F	15%[46 µM]	-5%[10 µM]	-1%	16%	/	8.9µM*
CCc1ccccc1NC(=O)NC1CC2CCC(C1)N2Cc1cccs1 (configuration not stated)	-4%	2%	-1%	2%	5%	-6%
Cc1ccc(C(=O)NCC(=O)OCC(=O)c2ccc3c(c2)OCCO3)cc1C	10%	9%	-4%	-6%	-16%	?
Cc1oc2cc3c(C(=O)N4CCCCC4)c(C)oc3cc2c1C(=O)N1CCCCC1	?	5%	-4%	4%	4.5µM*	?
Cc1n[nH]c(=O)nc1NCc1ccccc1	2%	-2%	1%	-4%	-2%	16%
N#Cc1c(Nc2ccc(F)cc2)sc(C(=O)c2ccccc2)c1N	-15%	-13%[10 µM]	1%	?	?	?
CSC(SC)=C(C#N)C(=O)c1ccccc1	?	-32%[10 µM]	/	7%[9.22 µM]	/	22µM*
SMILES	Lamin A splicing	HTT ATP protect	Luc counter	HttQ103 aggreg	HPGD inh	ALDH1A1 block
CCOC(=O)N/N=C/C=C/c1ccccc1[N+](=O)[O-]	-13%[46 µM]	0%	-5%	-3%	/	10µM*
CC1CCC2(CC1)NC(=S)N(c1ccccc1)N2 (configuration not stated)	?	-11%[10 µM]	2%	11%	-4%	16µM*
Cn1c(-c2ccc(F)cc2)cnc1NCc1cccc(F)c1	-1%	-5%	-3%	20%	16µM*	6.3µM*
CC1(C)CC(=O)C(/C=N/n2c(C(F)(F)F)nc3ccccc3c2=O)=C(O)C1	12%	29%	5%	1%	-26%	25µM*
O=C(CCl)N(c1ccccc1)C1CCS(=O)(=O)C1 (configuration not stated)	?	13%[10 µM]	6%	8.9µM*	-1%	0.063µM*
CC1CCCC(C)N1C(=O)CSc1nnnn1-c1cccc2c1CCCC2 (configuration not stated)	3%	-57%	0%	?	-16%	28µM*
CCOc1cc(S(=O)(=O)N2CCCCC2)ccc1Cl	9%	-20%[10 µM]	-3%	7%	-13%	22µM*
COc1cc(/C=N/NC(=O)CCc2ccccc2)ccc1O	5%	-2%	-6%	?	?	?
Cc1c(C(=O)NCc2ccc3c(c2)cc(C)n3C)cccc1[N+](=O)[O-]	-4%	/	7%	1%	1.8µM*	6%
CCCCC(CC)C(=O)N1CCN(C(=O)c2ccco2)CC1 (configuration not stated)	-16%[46 µM]	-49%	1%	-10%	/	25µM*
N#CC1=C(N)n2c(s/c(=C\c3ccco3)c2=O)=C(C#N)C1c1ccco1 (configuration not stated)	-3%	-17%[10 µM]	0%	2%	-24%	22µM*
O=C1CCCC2=C1C(c1ccncc1)c1c(nc(SCc3ccccc3)[nH]c1=O)N2 (configuration not stated)	22%	8%	0%	8%	?	?
Oc1c(CN2CCN(c3ccccc3)CC2)cc(Br)c2cccnc12	/	-1%[10 µM]	-2%[7.66 µM]	-2%[9.22 µM]	-8%	2%[13.5 µM]
Cc1ccc2nc(NC3=NC(CC(=O)O)C(=O)N3)nc(C)c2c1 (configuration not stated)	-11%[46 µM]	-29%	-1%	?	/	-14%
CC1(C)CC(=O)C(N=Nc2cc(S(=O)(=O)N3CCOCC3)ccc2Cl)=C(O)C1	/	9%[10 µM]	/	2%[9.22 µM]	/	0.1µM*
CCOc1cc(C(=O)CCC(=O)OCC(=O)Nc2ccc(C)c(S(=O)(=O)N(C)C)c2)ccc1O	-1%[46 µM]	-34%	0%	12%	/	28µM*
CC(C)Cn1c(Cc2ccccc2)n[nH]c1=S	5%	0%	0%	5%	-24%	16µM*
O=C(Cn1ccc([N+](=O)[O-])n1)N1CCCCC1	-13%[46 µM]	?	2%	-2%	/	3%
CC1(C)CC(C)(c2ccc(O)cc2O)N(c2ccc3ccccc3c2)C(=S)N1 (configuration not stated)	?	4%[10 µM]	0%	-23%	1%	-1%
Cc1cc(C)nc(N(C#N)Cc2ccccc2)n1	11%	-22%[0.074 µM]	1%	28%	-19%	14µM*
CCN(CC)S(=O)(=O)c1cccc(-c2nnc(SCC(=O)NC3CCCCCC3)n2N)c1	-5%	-1%[10 µM]	-5%	-9%	3%	9%
